DT40 TDP1 CPT – DT40-hTDP1 cell growth loss with CPT; hit rate 12% among 420,000; Potency, µM (titrated, usually from 46.2 µM), for the others: top-dose activity change, negative = growth inhibition, hits mostly inhibitors; chicken DT40 Tdp1-/-;hTDP1 cells + 20 nM CPT, ATP luminescence, 48 h; further: potency means the concentration at half of the fitted maximal effect; nearly all actives have a fitted effect of over 55% in size
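Cell growth measured by CellTiter-Glo luminescence after a minimum 48 h, 37 C compound exposure with 20 nM CPT in Tdp1-knockout DT40 cells stably expressing hTDP1, seeded 400/well; qHTS titration format.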
HT1080NT lethal – kills 2HG-producing HT-1080-NT fibrosarcoma cells | HT-1080-NT fibrosarcoma viability, CellTiter-Glo ATP luminescence, 48 h | hit rate 1.6% among 360,000 | Potency, µM (doses to about 46.1 µM), for the others: top-dose activity, negative = less viability, actives largely listed as cytotoxic;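 further: NT is the 2HG producing partner of a matched IDH1 knockdown line; potency means the concentration at half of the fitted maximal effect; 0% = DMSO-treated cells and -100% = media-only wells without cells; nearly all actives have a fitted effect of over 55% in size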
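Fibrosarcoma NT cells, 750 per well in 5% FBS RPMI, were exposed to compound for 48 hours. Viability: CellTiter-Glo luminescence.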
HT1080 IDH1KD tx – kills HT-1080 cells with IDH1 knockdown; HT-1080 IDH1 knockdown viability, ATP luminescence, 48 h; Potency, µM (top dose mostly 46.1 µM), inactives show at the top dose activity, negative = toxicity, hits mostly cytotoxic; hit rate 2% among 360,000; AID 686971;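 further: potency means the concentration at half of the fitted maximal effect; 0% = DMSO wells and -100% = cell-free medium wells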
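After a 2 h attachment period, IDH1KD HT-1080 cells took pin-transferred compound for 48 h at 37 °C; ATP-based luminescence after 10 min room-temperature reagent incubation reported viability.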
uPA generation – blocks generation of uPA at the cell surface; cell surface uPA generation assay, qHTS; Potency, µM (highest dose often 38.3 µM), for the others: at the highest dose activity change, negative = inhibition, most hits filed as inhibitors; hit rate 0.31% among 330,000; active means well fitted inhibition curve with a large enough effect; inconclusive means small, poorly fitted or top-dose-only effect; inactive means no such curve, though single readings can be large or run the other way; tested in mouse RAW 264.7 cells; further: potency means the concentration at half of the fitted maximal effect; nearly all actives have a fitted effect of over 55% in size
IL1B secr inh – inflammasome signaling inhibition, IL-1 beta readout; THP-1 LPS/ATP IL-1B secretion, AlphaLISA, 16 h; hits give low values; activity change, % at 57.5 µM; hit rate 4.7% among 360,000; in the data active means activity change below about -50%; inconclusive means mostly about -30% to -49%
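Secreted IL-1B measured by AlphaLISA bead assay after 16 h compound exposure of THP-1 cells; compounds (final up to 57.5 uM) added 1 h before LPS (250 ng/mL) and ATP (1.25 mM) stimulation; lower signal means less secretion.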
TDP1 cell noCPT – qHTS for Inhibitors of human tyrosyl-DNA phosphodiesterase 1 (TDP1): qHTS in cells in absence of CPT. Potency, µM (titrated, usually from 46.2 µM), without a hit: at the top dose activity change, negative = growth inhibition, hits mostly inhibitors. DT40 Tdp1-/- hTDP1 cells, no CPT, ATP luminescence, 48 h. hit rate 15% among 420,000. AID 686978, 2013; further: potency means the concentration at half of the fitted maximal effect; nearly all actives have a fitted effect of over 55% in size
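A cellular qHTS used chicken DT40 cells lacking endogenous Tdp1 but carrying stably transfected human TDP1. Compounds were applied without camptothecin, and cell growth kinetics were judged by ATP-dependent luminescence after ≥48 hr.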
Active calls of the source: *; u = inconclusive; x = no result shown; [ ] = another dose, or the depositor's remark. Rows were chosen to be rich in hits. Some 19% of all compounds tested hit in one or more screens of this group. Unless noted, the call rests on the fitted dose curve; in most records, active means well fitted curve in the direction sought with a large enough effect; inconclusive means small, poorly fitted or top-dose-only effect, or another doubt; inactive means no such curve, though single readings can be large; an effect the other way counts as inactive or inconclusive. Unless noted, on the % scale 0 is the no-effect control and ±100 the full control effect.

SMILES	DT40 TDP1 CPT	HT1080NT lethal	HT1080 IDH1KD tx	uPA generation	IL1B secr inh	TDP1 cell noCPT
CN(C)c1nc(NCc2ccccc2)nc(N/N=C/c2ccc(Cl)cc2Cl)n1	23.1µM*	12.9%	-0.7%	3.3%	39.3	u
CCN(CC(=O)Nc1ccc(OC)cc1)C(=O)c1cc(-c2cccs2)nn1-c1ccccc1	u	-3.3%	-16.5%	22.3%	-11.1	16.4µM*
CCNC(=O)c1ccc2nc(-c3ccccc3)c(-c3ccccc3)nc2c1	11.2µM*	x	x	x	x	11.2µM*
COc1ccc(NC(=O)CN(c2cc(C)cc(C)c2)S(=O)(=O)c2c(C)noc2C)cc1Cl	u	x	x	x	x	23.1µM*
COC(=O)Cc1[nH]n(-c2nc3ccccc3s2)c(=O)c1C(C)=Nc1ccc(Cl)cc1	10.3µM*	u	-23.6%	u	0.0	20.6µM*
CC1=C(C(=O)O)N2C(=O)C(NC(=O)c3ccc(F)cc3)C2SC1 (stereo not drawn)	-15.4%	1.6%	-2.8%	5.2%	20.4	-12.9%
CCOC(=O)C1=C(C)N(c2ccc(OC)cc2)C(=O)/C1=C\c1ccc(O)c(OCC)c1	23.1µM*	-0.2%	-5.1%	u	36.5	u
CC(C)(C)c1csc(NC(=O)CCc2ccccc2)n1	u	-20.4%	-3.2%	2.0%	-53.6*	u
CC1(C)CC(=O)C2=C(C1)OC(N)=C(C#N)C21C(=O)N(CN2CCOCC2)c2ccccc21 (stereo not drawn)	-22.6%	-0.1%	0.4%	3.2%	3.4	-6.7%
Cc1ccccc1CNC(=O)c1[nH]c(C(F)(F)F)nc1-c1ccccc1	u	-16.8%	-1.3%	x	13.4	u
O=C(c1ccncc1)N(c1ccc2oc3c(c2c1)CCCC3)S(=O)(=O)c1cccc([N+](=O)[O-])c1	-25.6%	u	u	1.0%	6.2	u
Cn1c(=O)c([N+](=O)[O-])c(Cl)c2ccccc21	2.59µM*	5.8µM*	5.8µM*	-2.6%	-100.7*	4.61µM*
COc1ccc2nc(NC(=O)c3c(C)noc3C)sc2c1	-8.9%	-1.5%[9.24 µM]	1.1%	u	-3.2	9.5%
COc1cccc(Nc2nc(NCCO)c3ccccc3n2)c1	4.61µM*	u	u	5.6%	x	20.6µM*
CCOc1cc(CNC(=O)c2ccc3nc(C(C)C)oc3c2)cc(OCC)c1OCC	23.1µM*	x	x	x	x	18.4µM*
CCOc1ccc(C(=O)Nc2ccccc2C(=O)OCc2cc(=O)n3nc(C4CC4)sc3n2)cc1	0.8%	x	x	x	x	-1.0%
CC(C)n1cnc2c(Nc3cccc(Cl)c3)nc(NCCCO)nc21	20.6µM*	-13.8%	u	u	-95.0*	16.4µM*
O=C(Oc1ccc(OC(=O)N2CCCCC2)cc1)c1ccccc1	u	-19.9%	-4.3%[9.24 µM]	-9.2%	-4.2	0.0461µM*
COC(=O)c1cccc(NC(=O)CSc2nnc(COc3ccc(C#N)cc3)n2-c2ccccc2)c1	-18.0%	-7.2%	-8.9%	-3.8%	4.3	u
CCOc1cc(C(=O)OCc2cc(=O)n3nc(C4CC4)sc3n2)cc(OCC)c1OCC	u	x	x	x	x	20.6µM*
COc1ccc(Br)cc1C(=O)Nc1ccc(-c2nc3cc(Cl)ccc3o2)cc1	-9.1%	x	x	x	x	-4.0%
CC(C)c1ccc(NC(=O)c2cccn2-c2nnc(N3CCCCC3)s2)cc1	18.4µM*	x	x	x	x	u
CC(C)Cn1c(=O)c(C(=O)Nc2ccncc2)c(O)c2ccccc21	2.91µM*	-3.4%	0.0%	-3.2%	0.0	4.11µM*

High-throughput results: PubChem BioAssay, National Center for Advancing Translational Sciences (NCATS)
